In PubChem BioAssay (NCI):
About 83,000 compounds went through this panel and 20% of them were active in at least one assay; those are over-represented in the sample as a whole.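 Cell lines were cultured in 96-well plates, exposed to a single compound concentration, and assessed for percent growth 48 hours later.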 Unmarked numbers belong to inactive results. Calls of active or inactive are those of the source. The calls were made as follows: active = growth percent below 10; inactive = the rest.

Key:
Experiment in all cases: NCI-60 one-dose screen, 48 h (100 = growth as untreated, 0 = no growth, -100 = all killed)
Conditions in all cases: 10 µM unless noted
DU-145 prostate = tested on: DU-145 prostate
K-562 leukemia = tested on: K-562 leukemia
MALME-3M melanoma = tested on: MALME-3M melanoma
MDA-MB-231 breast = tested on: MDA-MB-231 breast
RXF 393 renal = tested on: RXF 393 renal
SF-268 CNS = tested on: SF-268 CNS
SF-295 CNS = tested on: SF-295 CNS
SF-539 CNS = tested on: SF-539 CNS
UACC-257 melanoma = tested on: UACC-257 melanoma
M14 melanoma = tested on: M14 melanoma

SMILES	growth (DU-145 prostate)	growth (K-562 leukemia)	growth (MALME-3M melanoma)	growth (MDA-MB-231 breast)	growth (RXF 393 renal)	growth (SF-268 CNS)	growth (SF-295 CNS)	growth (SF-539 CNS)	growth (UACC-257 melanoma)	growth (M14 melanoma)
C=C(C)[C@@H]1CC[C@]2(C)[C@H](CC=C3[C@@H]4C[C@](C)(C(=O)N5CCN(C)CC5)CC[C@]4(C)CC[C@]32C)[C@@]1(C)CCC#N	88.3%	23.4%	77%	85.9%	84.9%	72.5%	95%	70.2%	51.4%	66.6%
CCN(C)CCCOc1ccc(/C(=C(\C)Cc2cccc(OC)c2)c2ccc(OC(C)=O)cc2)cc1	104%	101%	97.3%	104%	106%	94.1%	99.1%	101%	109%	101%
O=C1c2ccccc2C(=O)c2c1oc1ccc3ccccc3c21	85.7%	101%	27.8%	60%	88.2%	76.7%	93.7%	78.3%	77.7%	57.1%
CC(C)[C@H](CN)NC[C@H](C)NS(=O)(=O)c1ccc(C(C)(C)C)cc1	105%	85.7%	97.8%	117%	89.9%	93.5%	104%	96.9%	96.4%	97.3%
N#Cc1nc(-c2ccc(Cl)cc2)cc(-c2ccc(Nc3nc(N4CCCCC4)nc(N4CCCCC4)n3)cc2)c1N	105%	105%	107%	114%	115%	101%	101%	103%	105%	104%
O=c1[nH]c2cc(Cl)c(Cl)cc2o1	113%	102%	117%	100%	135%	103%	55.9%	105%	114%	105%
NC(=O)c1noc(C(=O)c2ccccc2)c1N	104%	89.5%	101%	109%	96.2%	98.4%	98.9%	107%	102%	110%
Cc1n(Cc2ccc3ccccc3n2)cc[n+]1Cc1ccc2ccccc2n1	94.6%	36.2%	55.9%	97.3%	86.8%	73.5%	87.7%	67.9%	42.6%	86.9%
C=C1NC(=O)C(C(C)CC)NC(=O)C2CSCC(NC(=O)CCC(=O)O)C(=O)NC(Cc3ccccc3)C(=O)NC(C)C(=O)NC(CC(C)CC)C(=O)NC(C(=O)NC(Cc3ccccc3)C(=O)N3CCCC3C(=O)N2)C(C)OC(=O)C(CO)NC(=O)C(C(O)COC)N(C)C(=O)C(C(C)C)NC(=O)C(CC(C)CC)NC1=O (stereo not given)	9.63% [6 µM] (active)	9.39% [6 µM] (active)	55.3% [6 µM]	35.1% [6 µM]	21.6% [6 µM]	25.5% [6 µM]	14.9% [6 µM]	-6.71% [6 µM] (active)	30.1% [6 µM]	5.52% [6 µM] (active)
O=C(C(=O)c1cccnc1)c1cccnc1	121%	110%	118%	99.7%	136%	95.8%	116%	99.3%	95%	96.3%
N#Cc1c(NN)n(C2OC(CO)C(O)C2O)c2ncnc(N)c12 (stereo not given)	-0.273% (active)	-46.1% (active)	-9.07% (active)	15.2%	-53.1% (active)	15.1%	56.9%	-5.9% (active)	-26.3% (active)	-18.3% (active)
CC(=O)N1N=C(c2ccc(C)cc2)CC1c1cn(-c2ccccc2)nc1-c1cccc(Nc2ccnc3cc(Cl)ccc23)c1 (stereo not given)	34.3%	15.1%	-2.79% (active)	58.9%	67.8%	73.7%	109%	99.4%	106%	87.3%
COc1ccc2[nH]c(C(=O)OCc3ccc4cccc(O)c4n3)cc2c1	-91.8% (active)	-3.39% (active)	-76.2% (active)	-70.8% (active)	-92.2% (active)	-65.6% (active)	73.7%	-92.7% (active)	-70.7% (active)	-75.6% (active)
C/C=C(\C)C(C(=O)NC1CCCCC1)N(C(=O)C1CCc2cc(F)ccc2O1)c1ccc([N+](=O)[O-])cc1 (stereo not given)	105%	80.7%	92.4%	77.7%	98.4%	87%	82.5%	92.8%	93%	82.4%
COc1ccc(NC(=O)c2ccc(C(F)(F)F)nc2Nc2ccc(Cl)cc2C)cc1Cl	9.29% (active)	16.4%	34.8%	7.34% (active)	42.5%	38.2%	3.72% (active)	50.3%	22%	34.2%
Cc1ccc(NC(=O)c2[nH]c(SCCN(C)C)nc2-c2ccc(F)cc2)cc1Nc1ccc2ncn(C)c(=O)c2c1	80.1%	40.2%	-12.8% (active)	40.6%	71.5%	71.1%	82.9%	65%	22%	2.94% (active)
CCCc1n(Cc2ccc3ccccc3n2)cc[n+]1Cc1ccc2ccccc2n1	51.2%	12.8%	12.5%	17.8%	48.7%	27.8%	59.9%	31.2%	-11.5% (active)	37.2%
COc1ccc(C2CC(c3cccc(Nc4ccnc5cc(Cl)ccc45)c3)=NN2c2ccccc2)cc1 (stereo not given)	82.8%	20.7%	58.7%	74.2%	99%	71.2%	23%	65.4%	59.7%	27%
COc1cc2nccc(Oc3ccc(NC(=O)C4(C(=O)Nc5ccc(F)cc5)CC4)cc3)c2cc1Oc1ccc(N)cn1	49.5%	3.07% (active)	43.1%	42.7%	11.5%	36.8%	0.157% (active)	5.06% (active)	34%	39.8%
CNCc1ccccc1CN(CC(=O)Nc1ccc2c(c1)CC1(C2)C(=O)Nc2ncccc21)C(=O)C(C)(C)C (stereo not given)	112%	107%	99.5%	108%	126%	101%	106%	100%	102%	98.7%
COc1cccc(CC(C)=C(c2ccc(OCCCN(C)C)cc2)c2ccc(OCCCN(C)C)cc2)c1	-94.4% (active)	-67.5% (active)	-87% (active)	-82.2% (active)	-89.5% (active)	-81.8% (active)	-68.2% (active)	-91.6% (active)	-82.3% (active)	-80% (active)
Nc1ccc(N(O)/C=C2\C=CC=CC2=O)cc1N	121%	93.5%	101%	85.9%	98.2%	107%	112%	101%	98.7%	101%
C=C(C)c1ccc(/C=N/NC(N)=S)cc1	97.6%	89%	116%	96.8%	94.6%	109%	76.5%	99.2%	257%	87.2%
Oc1ccc(Nc2ncnc3c2sc2ncccc23)cc1	17.2%	38.2%	60.6%	64.4%	35.3%	23.7%	15.1%	5.87% (active)	36.4%	-19% (active)
COC1=CC(c2ccc[nH]2)=N/C1=C\c1[nH]c(C)c(C(=O)CCCCCCCCC(=O)O[C@H]2CC[C@H]3C4CCc5cc(O)ccc5C4CC[C@]23C)c1C (stereo not given in full)	32.2%	13.1%	40.5%	3.86% (active)	52.5%	38.7%	28.8%	32.5%	49.2%	-35.7% (active)
CN(C)CCOc1nc2c3ccncc3cc(-c3cccc(Cl)c3)c2c2cnccc12	30.7%	-34.7% (active)	40.1%	24%	1.01% (active)	35.1%	31.6%	32%	47.3%	26%
